# Test results: PubChem BioAssay
# “And” between values parts separate entries of the source, which are not always exact repeats. Identical values can stand only once. The source made the active and inactive calls. Unless noted, how the calls were made is not given here.
# Assays:
# [1] = circadian clock period modulators, cell-based, LOPAC library, luminescence reporter (AID 2774); details: circadian reporter cells, at 7 µM, actives lie on both sides;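 further: values are relative to mean of DMSO wells on each plate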
# [2] = test system: Hepatitis C virus NS3 helicase; experiment: HCV NS3 helicase inhibitors, primary screen, biochemical, fluorescence polarization, LOPAC1280 library (AID 687035; in the data active means inhibition above about 37%); details: Purified HCV NS3 helicase, Cy5-dT15 ssDNA binding fluorescence polarization; stronger effect = higher value; concentration not given here
# [3] = Cy5 fluorescence quenching or enhancement artefacts, artefact control for HCV NS3 helicase inhibitor project, biochemical, LOPAC1280 (AID 687037); details: Cy5-DNA-NS3h complex fluorescence interference counterscreen
# [4] = test system: Aerobactin synthetase IucA (Klebsiella pneumoniae); experiment: IucA aerobactin synthetase inhibitors, biochemical, Tocris library, absorbance (AID 1345561); details: purified IucA enzyme assay, absorbance (OD) read-out; stronger effect = lower value;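 tested at 8 µM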;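 further: 100% = enzyme without compound and 0% = no enzyme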
# [5] = sensitizers of A549 cells to miR-34 induction, primary screen, imaging, A549 dox-inducible miR-34, nuclei and caspase counts (AID 1347080;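 active means compounds whose cell count with miR-34 switched on is under 0.7 times the count with it off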); details: A549 miR-34 inducible, Hoechst nuclei count, 48 h
# [6] = phospholipid biosynthesis inhibitors in animal cells, primary screen, cell-based, LOPAC library, screen 4 (AID 1347384); details: phospholipid biosynthesis inhibition screen, at 10 µM
# [7] = viability rescue of complex I mutant cybrids, primary screen, cell-based, galactose medium, ATP luminescence (AID 1645843;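 active means z-score of at least 1.8 in each of two replicates, scored against plate mean and spread of sample wells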;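 further: positive z means more ATP and so rescue of galactose-driven cybrid death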); details: complex I mutant cybrid cells, 72 h, stronger effect = higher value
# [8] = stronger effect = lower value, cell number ratio, induced over uninduced
# [9] = measured here: relative caspase fold change +Dox/-Dox
# [10] = measured here: total cells with miR-34 induction, stronger effect = lower value
# [11] = measured here: total cells without miR-34 induction
SMILES,period change [1],inhibition [2],fluorescence ratio (interference) [3],remaining activity [4],"fold change [5, 8]","fold change [5, 9]","cell count [5, 10]","cell count [5, 11]",outcome [6],z-score [7]
CC(C)(CO)Cc1cc(C(C)(C)C)c(O)c(C(C)(C)C)c1,0.05 h (inactive),0% (inactive),1 (inactive),101% (inactive),1.04 (inactive) and 0.971 (inactive),1.88 and 0.81,7090 and 8690,6800 and 8950,inactive,-1.4 (inactive) and -0.73 (inactive)
CC1CCN(CC[C@H]2CCCN2S(=O)(=O)c2cccc(O)c2)CC1,0.055 h (inactive),-3% (inactive),1 (inactive),106% (inactive),0.975 (inactive) and 0.908 (inactive),1.72 and 0.97,9460 and 8490,9700 and 9350,inactive,-0.155 (inactive) and -0.32 (inactive)
C[C@H](NC(=O)/C(C#N)=C/c1ccc(O)c(O)c1)c1ccccc1,0.035 h (inactive),-1% (inactive),1 (inactive),111% (inactive),0.957 (inactive) and 0.876 (inactive),2.11 and 1.78,6810 and 7420,7120 and 8470,inactive,-1 (inactive) and -0.545 (inactive)
CC(=O)NNC(=O)N1Cc2ccccc2Oc2ccc(Cl)cc21,-0.025 h (inactive),-1% (inactive),1 (inactive),100% (inactive),0.965 (inactive) and 0.956 (inactive),0.954 and 0.9,10200 and 8650,10600 and 9060,inactive,1.17 (inactive) and 0.635 (inactive)
COC(=O)C1=C(C)NC(C)=C([N+](=O)[O-])C1c1ccccc1C(F)(F)F (stereo not given),0.05 h (inactive),-5% (inactive),0.9 (inactive),124% (inactive),1.01 (inactive) and 1 (inactive) and 0.845 (inactive),1.21 and 1.49 and 0.884,9160 and 5080 and 7400,9050 and 5080 and 8750,inactive,-0.7 (inactive) and -0.625 (inactive)
CC[C@H](NC(=O)c1c(C)c(-c2ccccc2)nc2ccccc12)c1ccccc1,0.09 h (inactive),1% (inactive),1 (inactive),110% (inactive),1.28 (inactive) and 0.912 (inactive),1.6 and 0.801,6890 and 7500,5390 and 8230,inactive,1.77 (inactive) and 1.96 (inactive)
CCCCCCN(CCCCCC)C(=O)Cc1c(-c2ccc(F)cc2)[nH]c2ccccc12,-0.08 h (inactive),1% (inactive),1 (inactive),100% (inactive),1.29 (inactive) and 0.933 (inactive),1.15 and 0.997,5020 and 4030,3880 and 4320,inactive,-1.04 (inactive) and -1.23 (inactive)
COC(=O)[C@H](NC(=O)c1cc(-c2ccccc2)nc2ccccc12)c1ccccc1,-0.11 h (inactive),-1% (inactive),1 (inactive),100% (inactive),1 (inactive) and 0.927 (inactive),0.906 and 0.535,9010 and 8560,8980 and 9240,inactive,0.22 (inactive) and -0.03 (inactive)
O=C(O)C1=CCCN(CCON=C(c2ccccc2)c2ccccc2)C1,-0.05 h (inactive),1% (inactive),1 (inactive),122% (inactive),1.08 (inactive) and 0.953 (inactive),0.8 and 1.02,9470 and 9840,8800 and 10300,inactive,0.145 (inactive) and -0.05 (inactive)
c1ccc2nc(C3=NCCN3)ccc2c1,0.1 h (inactive),0% (inactive),1 (inactive),101% (inactive),1.03 (inactive) and 0.931 (inactive),1.73 and 0.739,9970 and 8800,9720 and 9460,inactive,0.695 (inactive) and 0.09 (inactive)
S=C(S)N1CCCC1,0.08 h (inactive),-2% (inactive),1 (inactive),87.7% (inactive),0.892 (inactive) and 0.97 (inactive),1.02 and 0.891,6850 and 8740,7680 and 9010,inactive,-1.38 (inactive) and -1.23 (inactive)
CN=c1nc(-c2ccccc2)n(-c2ccccc2)s1,-0.055 h (inactive),8% (inactive),1 (inactive),118% (inactive),0.91 (inactive) and 0.922 (inactive),1.06 and 0.764,3550 and 4090,3900 and 4440,inactive,-1.38 (inactive) and -0.73 (inactive)
Nc1ncnc2c1ncn2C1CCCO1 (stereo not given),-0.01 h (inactive),-1% (inactive),1 (inactive),110% (inactive),0.951 (inactive) and 0.846 (inactive) and 0.927 (inactive),1.64 and 1.08 and 0.781,9560 and 5440 and 8660,10100 and 6440 and 9350,inactive,0.435 (inactive) and -0.32 (inactive)
CC(C)(C)NCC(O)COc1cccc2[nH]c(=O)[nH]c12 (stereo not given),-0.075 h (inactive),-3% (inactive),1 (inactive),89.1% (inactive),0.952 (inactive) and 0.913 (inactive),1.58 and 1.07,9940 and 8700,10400 and 9520,inactive,0.24 (inactive) and 0.505 (inactive)
CCn1c(=O)[nH]c2cc(Cl)c(Cl)cc21,0.01 h (inactive),-2% (inactive),1 (inactive),114% (inactive),0.936 (inactive) and 0.878 (inactive),1.34 and 0.845,8830 and 7930,9440 and 9020,inactive,0.275 (inactive) and 0.885 (inactive)
NC[C@@H]1O[C@H](C23CC4CC(CC(C4)C2)C3)Cc2c1ccc(O)c2O,0.01 h (inactive),-3% (inactive),0.9 (inactive),123% (inactive),1.09 (inactive) and 0.908 (inactive),1.75 and 0.979,4260 and 7980,3890 and 8790,inactive,-1.5 (inactive) and -0.775 (inactive)
O=C(OCCN1CCOCC1)C1(c2ccccc2)CCCCC1,-0.085 h (inactive),-2% (inactive),1 (inactive),124% (inactive),1.05 (inactive) and 1.02 (inactive),1.06 and 0.742,10700 and 8020,10200 and 7840,inactive,-0.08 (inactive) and -0.97 (inactive)
Clc1ccc(N2CCN(Cc3c[nH]c4ncccc34)CC2)cc1,0.105 h (inactive),12% (inactive),1 (inactive),95.2% (inactive),1.07 (inactive) and 0.896 (inactive),0.721 and 0.794,9090 and 6380,8470 and 7120,inactive,-0.965 (inactive) and -1.05 (inactive)
CCN(CC)CCOC(=O)c1cc(Cl)c(N)cc1OC,-0.055 h (inactive),-6% (inactive),1 (inactive),95% (inactive),0.965 (inactive) and 0.955 (inactive),1.47 and 1.03,10500 and 9010,10800 and 9430,inactive,0.75 (inactive) and 0.1 (inactive)
CC#CCOC(=O)c1c(C)nc2sc3c(c2c1N)CCC(O)C3 (stereo not given),-0.09 h (inactive),-3% (inactive),1 (inactive),102% (inactive),0.861 (inactive) and 0.824 (inactive),0.901 and 1,7740 and 5720,8990 and 6940,inactive,-1.22 (inactive) and -0.71 (inactive)
CC(C)(C=O)Cc1cc(C(C)(C)C)c(O)c(C(C)(C)C)c1,0.05 h (inactive),0% (inactive),1 (inactive),125% (inactive),1.05 (inactive) and 0.927 (inactive),1.79 and 0.718,9400 and 9850,8980 and 10600,inactive,-1.33 (inactive) and -0.18 (inactive)
Cc1cccc(C(=O)NCN2CCN(c3ccccc3C#N)CC2)c1,0.095 h (inactive),-3% (inactive),1 (inactive),92.5% (inactive),0.97 (inactive) and 0.957 (inactive),0.725 and 1.8,9570 and 9300,9870 and 9720,inactive,-0.125 (inactive) and 0.395 (inactive)
NCC(O)(CS(=O)(=O)O)c1ccc(Cl)cc1 (stereo not given),0.035 h (inactive),-2% (inactive),1 (inactive),105% (inactive),0.977 (inactive),2.17 and 0.803,9480 and 8580,9700 and 8780,inactive,0.265 (inactive) and -0.115 (inactive)
Cc1ccc(O)c(N=Nc2ccccc2)n1,-0.01 h (inactive),1% (inactive),0.9 (inactive),110% (inactive),0.956 (inactive) and 0.932 (inactive),0.751 and 0.659,10100 and 8850,10500 and 9490,inactive,1.16 (inactive) and 0.96 (inactive)
O=c1[nH]c2cc([N+](=O)[O-])c([N+](=O)[O-])cc2[nH]c1=O,0.075 h (inactive),-4% (inactive),1 (inactive),109% (inactive),0.955 (inactive) and 0.937 (inactive),1 and 0.778,9840 and 7960,10300 and 8490,inactive,-0.11 (inactive) and 0.22 (inactive)
NC(=O)CNCCC(c1ccccc1)c1ccccc1,-0.275 h (inactive),0% (inactive),1.1 (inactive),72.6% (inactive),0.993 (inactive) and 0.866 (inactive),1.46 and 1.33,9880 and 8250,9950 and 9520,inactive,-0.185 (inactive) and 0.085 (inactive)
CC(/C=C/c1cccc(Oc2ccc(F)cc2)c1)N(O)C(N)=O (stereo not given),-0.095 h (inactive),0% (inactive),1 (inactive),129% (inactive),1.07 (inactive) and 0.882 (inactive) and 0.954 (inactive),1.69 and 1.06 and 0.78,8210 and 4190 and 6640,7700 and 4750 and 6960,inactive,-1.33 (inactive) and -0.775 (inactive)
